# Values joined by “and” are separate entries in the source; they are usually repeats but may differ in a detail not shown here. Equal entries are not always repeated. Records with an inconclusive call do not appear. A number with no mark means an inactive call. Active and inactive are the calls of the source. The call rests on the fitted dose curve; in most records, active means well fitted inhibition curve with a large enough effect in the repeat runs; inconclusive means weak or mixed curves, or effect the other way; inactive means no such curve, though single readings can be large or run the other way.
# Biological target: Nuclear receptor subfamily 1 group I member 3 (Homo sapiens) (UniProt Q14994)
# Assay: qHTS assay to identify small molecule antagonists of the constitutive androstane receptor (CAR) signaling pathway (AID 1224838);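 further: HepG2 cells stably expressing hCAR with CYP2B6 luciferase reporter stimulated by CITCO; nearly all actives have a fitted effect of over 40% in size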
# Settings: HepG2-CYP2B6-hCAR luciferase, CITCO-stimulated, 24 h; series mostly up to 92.4 µM; activity, negative = inhibition: at the top concentration
# Source text: U.S. Tox21 Program National Center for Advancing Translational Sciences [NCATS] NIH Chemical Genomics Center [NCGC] U.S. Environmental Protection Agency [EPA] National Institutes of Environmental Health Sciences [NIEHS] National Toxicology Program [NTP] U.S. Food and Drug Administration [FDA] Tox21 Assay Overview: The constitutive androstane receptor (CAR) is a nuclear receptor which regulates multiple drug metabolizing enzymes (DMEs) and transporters. Activating CAR will generally increase the transcription and subsequent translation of CYP2B6 and CYP3A4. These two DMEs represent about 50% of the drug metabolizing potential in the body. When CAR is deactivated, the metabolizing potential in the body will decrease, subsequently increasing the toxicity in the body or lowering the therapeutic potential of a pro-drug. Recently, there have also been studies performed indicating CARs role in energy metabolism and cancer therapy. Therefore, inhibiting CARs activity could have a potential effect on diabetes and cancer. Identifying environmental toxins and compounds which modulate CAR, through the use of the Tox21 10K compound collection, will be an important step in determining the toxicity and potential therapeutic effects these factors will have on the human body.
# Tox21 Assay Protocol Summary: A double-stable (hCAR and CYP2B6-2.2kb) transfected cell line, derived from human hepatoma (HepG2) cells, was utilized for the duration of the quantitative high-throughput screens. The HepG2-CYP2B6-hCAR cells suspended in DMEM culture medium supplemented with 10% FBS, 5 ug/mL blasticidin, 0.5 mg/mL geneticin, 100 U/mL penicillin and 100 ug/mL streptomycin were dispensed at 2500 cells/4 uL/well in 1536-well white solid bottom plates using a Multidrop Combi. After the assay plates were incubated at 37 C/5% CO2 for 4 hrs, 23 nL of compounds at 15 concentrations (from 5-48 columns) or positive control (from 1 to 4 columns) were transferred to the assay plates using a Pintool station. One uL of CITCO, was added using a Flying Reagent Dispenser to generate a final concentration of 50 nM CITCO inside each well. After a 24 hr incubation period at 37 C/5% CO2, four uL of ONE-Glo reagent was added into the assay plates using a Flying Reagent Dispenser. After a 30 min incubation period at room temperature, the luminescence intensity in the assay plates was measured using a ViewLux plate reader.
# On the % scale 0 is the no-effect control and ±100 the full control effect; potency means the concentration at half of the fitted maximal effect.
# Sequence of Nuclear receptor subfamily 1 group I member 3 (Homo sapiens) (Q14994 whole entry, looked up): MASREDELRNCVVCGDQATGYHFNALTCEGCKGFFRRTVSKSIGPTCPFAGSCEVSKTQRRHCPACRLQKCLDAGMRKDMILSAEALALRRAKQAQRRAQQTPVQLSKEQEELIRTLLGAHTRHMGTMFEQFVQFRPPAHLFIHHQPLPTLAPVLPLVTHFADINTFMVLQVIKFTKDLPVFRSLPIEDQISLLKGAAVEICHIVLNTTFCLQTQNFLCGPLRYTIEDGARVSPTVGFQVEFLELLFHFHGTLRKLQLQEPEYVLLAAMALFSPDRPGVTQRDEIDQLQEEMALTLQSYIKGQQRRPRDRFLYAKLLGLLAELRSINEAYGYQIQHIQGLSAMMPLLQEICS
SMILES,Potency,"activity, negative = inhibition"
CN1[C@@H]2CC[C@H]1CC(OC(=O)C(CO)c1ccccc1)C2 (stereo not given in full),inactive,–
Oc1cc2ccccc2cc1O,–,23.9%
ClC/C=C\CCl,–,-12.7%
CCCCCCCC/C=C\CCCCCCCC(=O)NCc1ccc(O)c(OC)c1,–,-3.82% [at 42.5 µM]
CN1CN(C)CN(C)C1,–,-10.7%
CCO[Si](CCCSSSSCCC[Si](OCC)(OCC)OCC)(OCC)OCC,–,27.1%
COC(=O)NCCC[Si](OC)(OC)OC,–,-6.84%
CCCCN(C)C,–,9.13%
O=C1Nc2ccc(Cl)cc2[C@@](C#CC2CC2)(C(F)(F)F)O1,–,-9.16% [at 42.5 µM]
CCOC(OCC)C(=O)c1ccccc1,–,5.1%
CCC(C)(C)c1cc(O)c(C(C)(C)CC)cc1O,–,-29.8%
C/C=C/C(=O)C1=C(C)CCCC1(C)C,–,58.8%
CC1=C(/C=C/C(C)=C/C=C/C(C)=C\C=O)C(C)(C)CCC1,–,60.5%
CN1[C@@H]2CC[C@@H]1CC(OC(=O)C(CO)c1ccccc1)C2 (stereo not given in full),–,8% [at 42.5 µM]
CCOC(=O)[C@@](C)(N)Cc1ccc(O)c(O)c1,–,11% [at 42.5 µM]
NC(=O)C(=O)N/N=C/c1ccc([N+](=O)[O-])o1,–,2.69% [at 42.5 µM]
CC[N+](CC)(CC)Cc1ccccc1,–,-14%
OCCN1CN(CCO)CN(CCO)C1,–,13.8%
CC(C)C(=O)OCc1ccccc1,–,-14.5%
CCOC(/C=C(\C)CCC=C(C)C)OCC,–,-18.6%

SMILES,Potency,"activity, negative = inhibition"
CCOC(=O)C1=C(C)NC(C)=C(C(=O)OCC)C1c1ccccc1/C=C/C(=O)OC(C)(C)C,–,11.4% [at 42.5 µM]
CCOC(=O)COc1ccc(C)cc1,–,-1.16%
CCCCCCCOC(=O)c1ccccc1C(=O)OCCCCCCC,–,66%
CCCC(CC)CCCCCCCN (stereo not given),–,4.82%
CCC1CCCCC1,–,15.2%
CCC1(c2cnc[nH]2)Cc2ccccc2C1,–,92.6% [at 42.5 µM]
c1ccc2c(c1)CCC2,–,9.13%
O=C1c2c(O)ccc([N+](=O)[O-])c2C(=O)c2c([N+](=O)[O-])ccc(O)c21,24.1 µM (active),–
Clc1ccc(C(Cn2ccnc2)OCc2ccsc2Cl)c(Cl)c1 (stereo not given),–,33.2% [at 42.5 µM]
CC1(C)COCN1,–,-10.3%
CCCN(CCc1cccs1)[C@H]1CCc2c(O)cccc2C1,–,-10.3% [at 42.5 µM]
Cc1cccc(C)n1,–,10.5%
CCc1ccc(C)nc1,–,7.2%
COC(=O)CC#N,–,-6.86%
CCN=c1cc2oc3cc(NCC)c(C)cc3c(-c3ccccc3C(=O)OCC)c-2cc1C,54.3 µM (active) and 54.5 µM (active),–
C=CC(=C)CCC=C(C)C,61.1 µM (active),–
CCc1c(Br)c(Br)c(Br)c(Br)c1Br,–,27.3%
COc1cccc(O)c1,–,35.5%
Brc1ccccn1,–,8.08%
CN1CCN(C2Cc3ccccc3Sc3ccc(Cl)cc32)CC1 (stereo not given),–,6.7% [at 42.5 µM]
